From PubChem BioAssay
A selection: hits, their analogues and other compounds. The true share with any hit is near 1.1%.
CatS inh: human cathepsin S inhibition; P25774; recombinant cathepsin S, AMC dipeptide fluorescence, pooled mixtures; inhibition, %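 (tested at 5 µM per compound within 10-compound mixtures)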; 62,000 tested, 0.06% active; in the data active = inhibition above about 32%, passing the limit was not always enough;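 also: 0% = enzyme without compound and 100% = blank without enzyme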
CatB block: human cathepsin B inhibition; purified cathepsin B, fluorogenic substrate, fluorescence; inhibition, %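 (tested at 10 µM)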; 63,000 tested, 0.1% active; AID 453; in the data active = inhibition above about 21%;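 also: 0% = enzyme with no compound and 100% = no enzyme blank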
HER2 expr 66K: inhibitors of human Her2 kinase expression. P04626. SKBR-3 HER2 protein level, AlphaScreen, 18-24 h; hits give low values. HER2 level % of control, % at 10 µM. 65,000 tested, 0.69% active. AID 645;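 active = HER2 level under 5% of the carrier-only control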;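 also: 100% = DMSO carrier and 0% = 500 nM PU-H71 HSP90 inhibitor; lower value means stronger loss of Her2 protein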
CatB mix inh: human cathepsin B inhibition by mixtures | P07858 | Purified cathepsin B, AMC dipeptide fluorescence, compound mixtures | inhibition, %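 (ten-compound pools at 5 µM per compound and 50 µM total)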 | 62,000 tested, 0.06% active; in the data active = inhibition above about 22%, passing the limit was not always enough;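 also: 0% = enzyme without compound and 100% = no enzyme blank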
SK-BR-3 tox 24h: SK-BR-3 proliferation inhibitors | SK-BR-3 viability, CellTiter-Glo ATP luminescence, 24 h; hits give low values | viability, % at 10 µM | 41,000 tested, 0.47% active;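 active = viability at or below the median of all test compounds minus 3 SD, in both replicates if run twice, cut at about 45% in these data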;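 also: 100% = median untreated cell wells and 0% = median positive control drug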
CatL block: inhibitors of human cathepsin L | P07711 | purified cathepsin L, fluorogenic substrate, fluorescence | inhibition, %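 (tested at 10 µM)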 | 58,000 tested, 0.17% active | AID 460; in the data active = inhibition above about 45%;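 also: 0% = enzyme with no compound and 100% = no enzyme blank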
* = called active by the depositor; ? = inconclusive; nt = not tested or not shown.

SMILES	CatS inh	CatB block	HER2 expr 66K	CatB mix inh	SK-BR-3 tox 24h	CatL block
COCCn1c(Cc2ccccc2)nnc1SCC(=O)NC(C)(C)C	5	-2	105	1	97	17
COCCn1c(Cc2ccccc2)nnc1SCC(=O)N(C)C	1	0	-19*	5	131	-5
CC(C)(C)C(=O)NC1CCN(S(=O)(=O)c2cccc(C(F)(F)F)c2)CC1	5	7	72	5	23*	nt
CN(C)CCNC(=O)c1cc2c(=O)n(C)c3ccccc3c2n1C	82*	2	90	2	nt	17
COc1ccc(-c2cc(C(F)(F)F)nc(SCCC(=O)Nc3cc(C)on3)n2)cc1	nt	nt	124	nt	72	nt
COc1ccc(C)cc1NC(=O)CSc1nnnn1Cc1ccccc1	-4	1	95	-7	77	-21
Cn1c(Cc2ccccc2)nnc1SCC(=O)c1ccc(Br)s1	10	2	103	1	nt	9
CCOC(=O)c1cnc(SCC(=O)NCc2cccs2)nc1N	-12	2	92	1	66	0
Cc1nnc(SCC(=O)NCCc2ccccc2)[nH]c1=O	-5	0	73	0	102	0
O=C(Nc1cccc(-c2nc3ccccc3[nH]2)c1)c1cccc(NC(=O)c2ccco2)c1	14	9	-17*	0	?	31
CC(C(=O)Oc1ccc2c(c1)OCO2)N1C(=O)c2ccccc2C1=O (stereo not drawn)	14	1	103	0	36*	0
COC(=O)c1[nH]c2ccc(C)cc2c1NC(=O)CCN1CCN(C2CCCCC2)CC1	-4	1	91	2	94	0
CC1=C(C)CS(=O)N(S(=O)(=O)c2ccc(Cl)cc2)C1 (stereo not drawn)	6	24*	84	32*	78	nt
COc1ccc(OC)c(NC2=NC3(CCCC3)N=C(N)N2)c1	9	5	72	7	89	10
COc1ccc(-n2c(Cn3c(=O)sc4ccccc43)nnc2SCC(=O)N2CCOCC2)cc1	14	-4	-17*	3	nt	4
CCN(CC)S(=O)(=O)c1ccc(F)c(C(=O)NCCC(C)C)c1	7	-1	95	-1	nt	3
CCOC(=O)CC1=C(C(=O)OCC)C(c2ccc(C)o2)C(C#N)=C(N)O1 (stereo not drawn)	0	5	66	5	63	-1
CC(C)C(NC(=O)C12CC3CC(CC(C3)C1)C2)C(=O)O (stereo not drawn)	3	-3	98	-1	nt	-2
O=c1[nH]c(Nc2nc3ccccc3o2)nc2c1CCCC2	15	0	-3.3*	3	nt	nt
CCOc1cc2[nH]c(=S)n(CCCN3CCOCC3)c(=O)c2cc1OCC	-5	-1	101	0	nt	-6
N#CN=C1CCCCCN1CC(N)=O	12	3	nt	6	nt	7
COC(=O)CSc1nnc(C)n1-c1cccc(C#N)c1	-2	1	98	1	114	0
C=CCn1c(=O)/c(=C/c2cc(OC)c(OC)c(OC)c2)s/c1=C(/C#N)c1nc2ccccc2n1C	16	2	80	6	40*	16
Cc1cc(CN2C(=O)c3ccccc3C2=O)cc(N2CCOCC2)c1	11	4	93	5	130	10
CCc1nn2cc(-c3ccccc3)nc2s1	24	4	nt	4	87	3
SMILES	CatS inh	CatB block	HER2 expr 66K	CatB mix inh	SK-BR-3 tox 24h	CatL block
Cc1ccc(NC(=O)CSc2nnc(-c3ccco3)c(-c3ccco3)n2)cc1	nt	16	80	nt	131	6
CC(C)(C)c1cc(C(c2cccnc2)N2CCN(CCO)CC2)cc(C(C)(C)C)c1O (stereo not drawn)	1	-1	-15*	4	nt	8
O=C(NCCCN1CCCC1=O)c1ccc(Cl)c(NS(=O)(=O)c2ccc(F)cc2)c1	-4	-3	100	-3	nt	-6
C#CC(CC)(CC)NC(=O)c1c(C)noc1C	7	2	141	7	126	14
Cn1cc(Cl)c(-c2nc3ccccc3[nH]2)n1	1	-2	82	-1	nt	15
CCn1c(SCC(=O)NCc2ccco2)nc2c1c(=O)n(C)c(=O)n2C	-4	-2	107	-6	42*	5
